# Tgondii IFNg – inhibitors of Toxoplasma gondii growth with IFN-gamma; Toxoplasma gondii growth in IFN-gamma-treated host cells; stronger effect = lower value; AID 1259416; actives 3.8% (n = 69,000); activity change, negative = inhibition, % (no concentration beside the values); in the data active means activity change below about -70%, passing the limit was not always enough;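 further: host cells are HeLa cells infected with Toxoplasma gondii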
# * = called active by the depositor; ! = repeats disagree. The full list was thinned out, with hits kept by preference.
SMILES,Tgondii IFNg
Nc1ccc(N)c(C(=O)O)c1,-18
CCCNC(=O)N(C)C[C@H]1Oc2cc(C#C[C@@H](C)O)ccc2S(=O)(=O)N([C@@H](C)CO)C[C@@H]1C,12
O=C(NCCc1csc(-c2ccccc2)n1)[C@H]1CCCN1S(=O)(=O)c1ccc(F)c(Cl)c1,-24
Cc1ccc(CNC(=O)Cn2c(=O)ccc3cc(S(=O)(=O)N4CCCC4)ccc32)o1,36
CN(C)CC(=O)N1C[C@H]2COC[C@@]2(c2nnc(C3CC3)o2)C1,2
O=C(c1ccc2c(c1)OCO2)N1CCc2c([nH]c3ccccc23)C1c1ccc(Cl)cc1 (stereo unspecified),-83*
CN(C)CC1(O)CCCN(C(=O)c2cnc3ccccn3c2=O)CC1 (stereo unspecified),2
O=c1[nH]nc(C(F)(F)F)n2cccc12,-104*
C=CCNc1ccccc1C(=O)NC(C)C(=O)Nc1cc(F)ccc1C (stereo unspecified),15
CC1CCN(CC2(NC(=O)c3ccc(-n4cnnc4)cc3)CCCCC2)CC1,9
CC(=O)c1cc(C)n(Cc2cccc(C(=O)O)c2)c1C,19
NC(=O)c1cnc2n1CCN(C(=O)c1ccccc1-n1cccn1)C2,3
COc1ccccc1CNC(=O)C[C@@H]1CC[C@@H]2[C@H](COC[C@H](O)CN2Cc2ccc3c(c2)OCO3)O1,-22
O=C(CNC(=O)OCc1ccccc1)NC1CCCCCC1,12
Cc1nc(-c2cn(C(C)C)c3ncccc23)sc1C(=O)N1CCCCC1C (stereo unspecified),-106*
C[C@@H]1CN([C@@H](C)CO)C(=O)c2ccccc2-c2ccccc2CO[C@@H]1CN(C)Cc1ccc2c(c1)OCCN2C,16
COc1ccc(-c2ccccc2[C@H]2[C@@H](CO)N(C(=O)NC(C)C)[C@H]2C#N)cc1,-34
CCN1C(=O)CCc2cc(NC(=O)c3ccc(C(C)C)cc3)ccc21,-105*
O=C(NCC(c1cccnc1)c1c[nH]c2ccccc12)Nc1ccccc1C(F)(F)F (stereo unspecified),114
c1nc(NN2CCCCC2)c2sccc2n1,36
CCOC(=O)C1CCN(C(=O)c2nc(-c3ccc(Cl)cc3)n3c2CCCCC3)CC1,-69
COCCN1C(=O)CCc2cc(NS(=O)(=O)c3ccc(F)c(C)c3)ccc21,-20
COc1ccc(-c2nc3c(s2)CN(S(=O)(=O)c2ccc(NC(C)=O)cc2)CC3)cc1,-26
COC1CCCC(C(=O)N2CCC3(CC2)C(=O)Nc2ccc(-c4cccc(F)c4)cc23)C1 (stereo unspecified),11
CCCCCN(C)C(=O)c1ncn2c1CN(CC1CC1)S(=O)(=O)c1ccccc1-2,-1
SMILES,Tgondii IFNg
CNCC[C@H](Oc1cccc2ccccc12)c1cccs1,19
O=C(NCc1cccnc1)C1CN(c2nccc(CCC(F)(F)F)n2)CCN1 (stereo unspecified),-21
Cc1oc(-c2ccc(C(=O)NCc3ccc(OC(C)C)cc3)cc2)nc1CN1CCc2ccccc21,-88*
Cc1ccc(NC(=O)C(=O)NCCc2csc(-c3cccc(F)c3)n2)cc1,53
O=C(Nc1ccc(Cl)cc1)Nc1ccc(Cl)c(C(F)(F)F)c1,-77*
CC1CCN(c2ncnc3c2cnn3CC(=O)NCc2cccnc2)CC1,167
CNC(=O)Cc1ccc(-c2cc(OC)ccc2F)cc1,73
COc1cccc(NC(=O)COc2nc(C)nc3ccccc23)c1,-4
COc1cc2c(cc1OC)C1c3ccccc3N(Cc3ccccc3)C(=O)N1CC2 (stereo unspecified),-3
COc1ccc(S(=O)(=O)N2CC3CCC2C3Oc2cccnc2)cc1 (stereo unspecified),-4
COc1cccc2cc(C(=O)Nc3cnn(Cc4cccc(F)c4)c3)c(C)nc12,2
Brc1c(NC2=NCCN2)ccc2nccnc12,11
O=C1CCc2cc(S(=O)(=O)NCCc3ccccc3)cc3c2N1CCC3,-5
O=C1C(c2c(O)[nH]c3ccccc23)=Nc2ccccc21,-3
CO[C@H]1CN(C)C(=O)c2cc(NC(=O)C3CC3)ccc2OC[C@H](C)N(Cc2cc(F)ccc2F)C[C@@H]1C,-72*
Fc1ccc(CN(Cc2ccncc2)Cc2cccc3c2OCO3)cc1,-82*
CCNc1ncc(CN(C)Cc2cccc3ncccc23)cn1,-30
COCCNC(=O)c1cc2cc(S(=O)(=O)N(C)C)ccc2n1Cc1ccncc1,178
Cc1n[nH]c(C)c1CCCNC(=O)c1cc(=O)[nH]c2ccccc12,-2
COc1ncccc1CN1CCN2C[C@@H](OCc3ccccn3)C[C@@H]2C1,11
CC1CCN(C(=O)c2cc3ccccc3s2)CC1,19
CO[C@H]1COC[C@@H]1n1cnc(-c2ccccc2)c1-c1ccc2occc2c1,-78*
Cc1nc(-c2cc(C(=O)NCCN(C)C)c3ccccn23)cn1-c1nccs1,21
Cc1ccc(S(=O)(=O)N(C)C[C@H]2OCCCC[C@H](C)Oc3ccc(NC(=O)c4ccncc4)cc3C(=O)N([C@H](C)CO)C[C@@H]2C)cc1,-8
Cc1nn(CC(=O)N2C[C@@H](c3ccccc3F)[C@@]3(CCCCC(=O)N3)C2)c(C)c1C,6
SMILES,Tgondii IFNg
C=CC(=O)Nc1cc2c(Nc3ccc(F)c(Cl)c3)ncnc2cc1OCCCN1CCOCC1,-4
Cc1ccc(NC(=O)CCS(=O)(=O)Cc2ccccc2)c(Br)c1,-53
Cc1noc(C)c1NC(=O)Nc1ccc2c(c1)C(=O)N([C@H](C)CO)C[C@H](C)[C@@H](CN(C)S(=O)(=O)c1cccs1)OCCCC[C@H](C)O2,185
Cc1ncnc(N2CCCC(CO)(Cc3ccc(F)cc3)C2)c1C (stereo unspecified),-18
Cc1nn(CC(=O)NCCCN(C)C)c(=O)c2nc(-c3ccccc3)sc12,165
N#C[C@H]1[C@H](c2ccccc2C2=CCCCC2)[C@H](CO)N1S(=O)(=O)c1ccccc1,-27
Cn1c(-c2ccccc2)cnc1SCC(=O)Nc1ccc(Cl)cc1,7
CCS(=O)(=O)N1CCC(O)(c2ccc(C)cn2)CC1,-2
Cc1ccc(-c2nc(CN(c3ccc(C)cc3)S(=O)(=O)c3cccs3)c(C)o2)cc1,-2
CC12CCC3c4ccc(O)cc4CCC3C1C[C@H](O)[C@@H]2O (stereo partly specified),8
OCCCN1CCN(c2nccc(C3CCCC3)n2)CC1,-10
Cc1cn(C2CC(O)C(CO)O2)c(=O)[nH]c1=O (stereo unspecified),-7
O=C(O)c1cccnc1NCC1CCCO1 (stereo unspecified),-28
COc1ccccc1C(=O)C1C(=O)NC23CCN(C)CC2C1c1cc(Cl)ccc1O3 (stereo unspecified),-87*
Clc1ccc(CNc2nc(SCc3ccccc3Cl)nc3ccccc23)cc1,30
C[C@@H]1CCCCO[C@@H](CN(C)S(=O)(=O)c2ccccc2)[C@H](C)CN([C@@H](C)CO)C(=O)c2cc(NC(=O)Nc3ccc4c(c3)OCO4)ccc2O1,121
CCOc1ccc(-c2nc(CN(c3cccc(OC)c3)S(=O)(=O)c3ccc(C)cc3)c(C)o2)cc1,-37
Cc1c(N2CCCC2)ccc2c1NC(=O)CC2c1ccc2c(c1)nnn2C (stereo unspecified),-7
COc1ccc2c(c1)CCC/C2=N\NC(N)=S,-99*
C[C@@H](NC(=O)C[C@H]1CC[C@@H]2[C@@H](COc3ccc(NS(=O)(=O)c4ccc(Cl)cc4)cc3C(=O)N2C)O1)c1ccccc1,-89*
COc1ccc(OCC(=O)Nc2cccc(-c3nnc4c5ccccc5c(C)nn34)c2)cc1,-76*
CCSc1ccc2c(c1)N(CCCN1CCN(C)CC1)c1ccccc1S2,-78*
COc1ccc2c(c1)NC1(CCN(C(=O)Nc3cc(OC)c(OC)c(OC)c3)CC1)c1cccn1-2,172
COc1cccc(NC(=O)c2nc(Nc3ccc(C)cc3)c3ccccc3n2)c1,-88*
Cc1cc(SCC(=O)Nc2ccccc2)nc(SCc2ccc(Cl)cc2)n1,23

# Source: PubChem
